Test [1] in a line: binders of probe aFSTL3 on microarray, primary screen, stem cell growth factor project, biochemical, small-molecule microarray, fluorescence 635/667 (AID 1064).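 Note: measures binding of the biotinylated anti-FSTL3 antibody to printed compounds.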 The following applies: higher = more signal.
The nature of test [2]: binders from COS7 lysate, DM2A8 probe, primary screen, torsin A project, cell lysate, small-molecule microarray, fluorescence 635/667 (AID 1065). As to conditions: higher = more signal, COS7 lysate expressing mutant human TOR1A.
The nature of test [3]: binders of probe aFGF2 on microarray, primary screen, stem cell growth factor project, biochemical, small-molecule microarray, fluorescence 635/667 (AID 1067).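 Note: measures binding of biotinylated aFGF2 protein to printed compounds on slides; z-score merges feature fluorescence and signal-to-noise across triplicate slides.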 As to conditions: higher = more signal.
Test [4] is described as follows: binders of probe aFGF10 on microarray, primary screen, stem cell growth factor project, biochemical, small-molecule microarray, fluorescence 635/667 (AID 1071).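 Note: score merges 667 nm spot intensity and signal to noise from triplicate slides.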 As to conditions: higher = more signal.
For test [5], the target named is Neurogenic locus notch homolog protein 2 (Homo sapiens) (UniProt Q04721). The experiment in a line: Notch2 binders on small-molecule microarrays, primary screen, biochemical, small-molecule microarray, 635 nm fluorescence, stem cell growth factors (AID 1073). The following applies: Notch2 binding, higher = more signal.
Sequence of Neurogenic locus notch homolog protein 2 (Homo sapiens) (Q04721 whole entry, looked up, canonical isoform): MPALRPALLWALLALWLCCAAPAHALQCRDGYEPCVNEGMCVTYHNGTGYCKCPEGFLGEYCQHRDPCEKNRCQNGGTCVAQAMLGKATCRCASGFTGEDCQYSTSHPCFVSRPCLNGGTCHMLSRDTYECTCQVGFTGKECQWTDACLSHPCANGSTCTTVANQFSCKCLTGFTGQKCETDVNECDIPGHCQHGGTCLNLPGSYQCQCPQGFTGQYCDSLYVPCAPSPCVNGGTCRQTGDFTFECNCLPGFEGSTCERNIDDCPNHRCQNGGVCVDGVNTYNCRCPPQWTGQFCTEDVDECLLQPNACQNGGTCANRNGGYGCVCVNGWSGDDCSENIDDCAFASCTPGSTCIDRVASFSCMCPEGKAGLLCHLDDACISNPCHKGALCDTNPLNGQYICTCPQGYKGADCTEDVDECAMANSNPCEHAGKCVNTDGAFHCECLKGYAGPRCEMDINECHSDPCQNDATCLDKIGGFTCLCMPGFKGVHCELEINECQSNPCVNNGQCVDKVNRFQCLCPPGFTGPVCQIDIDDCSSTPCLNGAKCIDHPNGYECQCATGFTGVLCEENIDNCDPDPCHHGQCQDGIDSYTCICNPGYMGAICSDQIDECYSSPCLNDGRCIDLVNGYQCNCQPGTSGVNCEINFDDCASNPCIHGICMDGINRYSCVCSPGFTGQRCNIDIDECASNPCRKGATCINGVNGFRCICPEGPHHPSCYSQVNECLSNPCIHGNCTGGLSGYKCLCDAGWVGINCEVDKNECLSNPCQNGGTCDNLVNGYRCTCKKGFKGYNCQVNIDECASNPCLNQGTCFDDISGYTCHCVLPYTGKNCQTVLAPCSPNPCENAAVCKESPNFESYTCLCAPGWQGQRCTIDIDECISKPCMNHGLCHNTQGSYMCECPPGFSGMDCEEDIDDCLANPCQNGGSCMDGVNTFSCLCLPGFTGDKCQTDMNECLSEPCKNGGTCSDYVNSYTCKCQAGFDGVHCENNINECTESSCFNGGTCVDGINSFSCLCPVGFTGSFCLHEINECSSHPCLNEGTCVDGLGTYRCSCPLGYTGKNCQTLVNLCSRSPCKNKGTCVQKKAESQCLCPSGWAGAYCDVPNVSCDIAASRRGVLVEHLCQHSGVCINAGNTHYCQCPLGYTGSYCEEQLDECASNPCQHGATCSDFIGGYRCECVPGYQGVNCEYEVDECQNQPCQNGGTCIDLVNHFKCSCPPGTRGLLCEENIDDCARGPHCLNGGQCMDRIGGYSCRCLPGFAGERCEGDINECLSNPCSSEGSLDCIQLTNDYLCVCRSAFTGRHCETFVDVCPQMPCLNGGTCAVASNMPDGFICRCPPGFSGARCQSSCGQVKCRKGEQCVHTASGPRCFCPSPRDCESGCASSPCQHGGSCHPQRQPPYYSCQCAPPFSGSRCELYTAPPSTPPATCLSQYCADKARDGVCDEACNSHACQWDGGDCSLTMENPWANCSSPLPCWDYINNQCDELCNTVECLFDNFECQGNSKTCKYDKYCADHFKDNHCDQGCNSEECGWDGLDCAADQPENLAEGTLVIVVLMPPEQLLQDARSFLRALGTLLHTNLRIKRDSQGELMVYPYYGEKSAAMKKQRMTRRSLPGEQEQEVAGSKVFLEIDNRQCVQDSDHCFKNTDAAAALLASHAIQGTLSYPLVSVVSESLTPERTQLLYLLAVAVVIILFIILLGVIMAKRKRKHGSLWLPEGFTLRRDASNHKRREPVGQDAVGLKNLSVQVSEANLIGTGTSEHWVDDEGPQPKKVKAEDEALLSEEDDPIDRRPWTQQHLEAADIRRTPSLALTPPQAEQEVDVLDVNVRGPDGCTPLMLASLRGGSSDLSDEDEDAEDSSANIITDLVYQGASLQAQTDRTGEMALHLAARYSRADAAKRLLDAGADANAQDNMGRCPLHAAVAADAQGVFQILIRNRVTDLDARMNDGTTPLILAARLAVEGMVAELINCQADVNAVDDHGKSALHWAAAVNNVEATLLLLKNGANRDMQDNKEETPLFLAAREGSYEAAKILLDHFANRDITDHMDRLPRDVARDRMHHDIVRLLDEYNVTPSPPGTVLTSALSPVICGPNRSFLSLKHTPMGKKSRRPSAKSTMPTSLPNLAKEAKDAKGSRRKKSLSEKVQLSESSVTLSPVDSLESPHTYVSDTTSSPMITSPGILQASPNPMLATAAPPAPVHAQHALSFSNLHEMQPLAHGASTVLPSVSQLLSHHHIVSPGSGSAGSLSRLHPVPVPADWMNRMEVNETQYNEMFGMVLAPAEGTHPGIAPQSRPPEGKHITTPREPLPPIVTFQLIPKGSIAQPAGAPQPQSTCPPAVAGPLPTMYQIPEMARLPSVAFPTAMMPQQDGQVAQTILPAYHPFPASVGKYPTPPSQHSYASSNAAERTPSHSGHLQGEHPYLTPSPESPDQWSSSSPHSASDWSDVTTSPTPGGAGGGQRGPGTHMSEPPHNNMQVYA
In test [6] the target is Pro-neuregulin-1, membrane-bound isoform (Homo sapiens) (UniProt Q02297). The experiment in a line: NRG1 binders on small-molecule microarrays, primary screen, psychiatric disease protein project, biochemical, small-molecule microarray, fluorescence 635/667 (AID 1075).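 Note: score combines 667 nm spot fluorescence with signal to noise.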 The following applies: NRG1 binding, 635 nm fluorescence, higher = more signal.
Sequence of Pro-neuregulin-1, membrane-bound isoform (Homo sapiens) (Q02297 whole entry, looked up, the tested form may be a part, canonical isoform): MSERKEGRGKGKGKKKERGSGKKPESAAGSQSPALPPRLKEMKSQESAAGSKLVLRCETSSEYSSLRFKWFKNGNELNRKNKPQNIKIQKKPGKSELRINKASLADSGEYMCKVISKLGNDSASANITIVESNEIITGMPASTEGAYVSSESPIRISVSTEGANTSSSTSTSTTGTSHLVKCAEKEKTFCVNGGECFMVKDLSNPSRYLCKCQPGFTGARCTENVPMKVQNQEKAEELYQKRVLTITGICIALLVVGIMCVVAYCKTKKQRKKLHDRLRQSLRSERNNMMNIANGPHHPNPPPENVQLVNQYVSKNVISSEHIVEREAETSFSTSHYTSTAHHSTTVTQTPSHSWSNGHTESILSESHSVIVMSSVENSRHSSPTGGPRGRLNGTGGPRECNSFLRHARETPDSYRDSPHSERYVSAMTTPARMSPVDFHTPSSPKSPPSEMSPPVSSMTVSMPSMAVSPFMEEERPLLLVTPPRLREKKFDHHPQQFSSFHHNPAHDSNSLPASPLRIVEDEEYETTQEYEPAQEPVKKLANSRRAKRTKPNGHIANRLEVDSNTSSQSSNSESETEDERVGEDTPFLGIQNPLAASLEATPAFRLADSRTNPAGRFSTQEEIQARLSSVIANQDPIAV
In test [7] the test system is Neuregulin-1 EGF-like domain. The experiment in a line: binders of neuregulin-1 EGF-like domain, primary screen, biochemical, small-molecule microarray, 635 nm fluorescence (AID 1081).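 Note: binding of the protein to compounds printed on small-molecule microarray slides.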 The following applies: small-molecule microarray binding, higher = more signal.
Test [8] in a line: FRG1 promoter luciferase signal modulators, primary screen, FRG1 inhibition for FSHD, cell-based, C2C12 myotubes, firefly/Renilla luciferase, luminescence (AID 1084). The following applies: higher = more signal, called active from +8 up or from −8 down.
Test [9] is described as follows: binders of probe aFST on microarray, primary screen, stem cell growth factor project, biochemical, small-molecule microarray, fluorescence 635/667 (AID 1086).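 Note: score merges 667 nm fluorescence with signal-to-noise of each printed compound spot.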 As to conditions: higher = more signal.
Test [10] is described as follows: binders of probe aHhip on microarray, primary screen, stem cell growth factor project, biochemical, small-molecule microarray, fluorescence 635/667 (AID 1087).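 Note: score merges spot fluorescence at 667nm with spot signal to noise ratio.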 As to conditions: higher = more signal.
Test [11] relates to PRMT1 (protein arginine N-methyltransferase 1). The experiment in a line: PRMT1 binders on small-molecule microarrays, primary screen, biochemical, small-molecule microarray, 635 nm fluorescence (AID 1088).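 Note: binding of Prmt1 protein to compounds spotted on small-molecule microarray slides.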 As to conditions: small-molecule microarray binding, higher = more signal.
Test [12] is described as follows: yeast growth modulation, basal conditions, primary screen, YJM789 clinical isolate, OD600, 24 h (AID 1089).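 Note: growth of clinical yeast isolate S. cerevisiae YJM 789 seeded 1000 cells per well; test concentration not given here.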 The following applies: S. cerevisiae YJM789 growth, higher = more signal, called active from +8 up or from −8 down.
Test [13] can be described thus: fission yeast growth modulation, primary screen, strain 972, OD600, 24 h, no modulator (AID 1090).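 Note: basal condition with compound alone and no growth modifier present; test concentration not given here.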 The following applies: S. pombe 972 growth, higher = more signal, called active from +8 up or from −8 down.
A short description of test [14]: S. cerevisiae growth modulation with rapamycin, primary screen, strain BY4716, OD600, 96 h (AID 1091). Note: test concentration not given here. As to conditions: higher = more signal, called active from +8 up or from −8 down.
Test [15] has as its target Torsin-1A-interacting protein 2 (Homo sapiens) (UniProt Q8NFQ8). The experiment in a line: LULL1 binders on small-molecule microarray, primary screen, cell lysate, human LULL1 lysate, 635/667 nm fluorescence (AID 1092).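 Note: probe is lysate of COS7 cells overexpressing human LULL1; score merges per-feature 667 nm fluorescence with signal-to-noise.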 As to conditions: hLULL1 lysate binding, 635 nm fluorescence, higher = more signal.
Test [16] is described as follows: E. coli growth modulation, two-sided OD650, primary screen, E. coli filamentation project, strain DRC41, 24 h (AID 1093).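 Note: MC1000 strain lacking acrAB efflux and sulA so SOS filamentation is blocked; test concentration not given here.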 The following applies: OD650, 24 h, higher = more signal, called active from +8 up or from −8 down.
A short description of test [17]: small-molecule microarray binders of probe aLefty2, primary screen, biochemical, biotinylated probe, 635/667 nm fluorescence (AID 1094).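 Note: score merges spot fluorescence near 667 nm with spot signal-to-noise ratio.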 As to conditions: higher = more signal.
In test [18] the test system is Noggin (protein binding on small-molecule microarray). The experiment in a line: Noggin binders on small-molecule microarray, primary screen, biochemical, 635/667 nm fluorescence (AID 1095).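 Note: score merges 667 nm feature fluorescence with signal to noise over triplicate slides.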 The following applies: 635 nm fluorescence, higher = more signal.
The target of test [19] is Neurogenic locus notch homolog protein 3 (Homo sapiens) (UniProt Q9UM47). The experiment in a line: NOTCH3 binders on small-molecule microarray, primary screen, biochemical, 635/667 nm fluorescence (AID 1096). As to conditions: NOTCH3 binding, 635 nm fluorescence, higher = more signal.
The nature of test [20]: small-molecule microarray binders of probe aEGFR, primary screen, biochemical, biotinylated probe, 635/667 nm fluorescence (AID 1097).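 Note: probe is a biotinylated anti-EGFR antibody binding compounds printed on slides; score combines fluorescence near 667 nm and signal to noise of each spot.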 The following applies: higher = more signal.

SMILES strings stand for the structures. Active and inactive are the calls of the source.

Sequence of Torsin-1A-interacting protein 2 (Homo sapiens) (Q8NFQ8 whole entry, looked up): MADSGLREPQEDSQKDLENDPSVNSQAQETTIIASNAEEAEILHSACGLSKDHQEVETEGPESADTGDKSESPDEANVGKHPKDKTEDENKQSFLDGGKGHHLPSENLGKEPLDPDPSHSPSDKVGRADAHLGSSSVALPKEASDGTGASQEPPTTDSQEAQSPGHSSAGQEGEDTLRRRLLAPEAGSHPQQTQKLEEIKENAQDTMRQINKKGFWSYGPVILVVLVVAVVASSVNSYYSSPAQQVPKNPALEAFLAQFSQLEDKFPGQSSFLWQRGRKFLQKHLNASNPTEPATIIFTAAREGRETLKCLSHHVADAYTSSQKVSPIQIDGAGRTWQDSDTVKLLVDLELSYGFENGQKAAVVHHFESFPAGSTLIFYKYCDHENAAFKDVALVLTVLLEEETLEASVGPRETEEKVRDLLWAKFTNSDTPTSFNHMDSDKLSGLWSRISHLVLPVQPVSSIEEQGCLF

For the compound `C[C@@H](OCc1ccccc1)C1NC(=O)[C@@]23C(=O)N[C@@H](Cc4ccccc4)C2[C@H](C)[C@@]2(C)O[C@H]2C3/C=C/C/C=C\CNC(=O)[C@@H]2CCCN2C1=O` (stereo not given in full), the composite z-score was -0.0401 in test [1]; -0.332 in [2]; -0.146 in test [3]; -0.595 in test [4]; -0.571 in test [5]; -0.52 in [6]. For the same compound, the composite z-score in test [7] was 0.633; in [9], -0.111; in test [10], -0.343; in [11] it was -0.449; in [15] it was -0.139; in test [17], -0.0901. Further, the composite z-score was -0.315 in test [18], -0.665 in test [19] and -0.209 in test [20]. For the same compound, the z-score is 1.91 (inactive) in [8]; -0.399 (inactive) in test [12]; -0.985 (inactive) in [13]; -0.266 (inactive) in test [14]; 2.34 (inactive) in test [16].

As for `C=CCNC(=O)[C@@H]1[C@H]2C(=O)O[C@H](c3ccccc3)[C@H](c3ccccc3)N2[C@H](c2ccc(O)cc2)[C@@]12C(=O)Nc1ccccc12`, the composite z-score in test [1] is -0.156; in test [2] it was 0.654; in [3], -0.0521; in test [4], 0.0546; in [5], -0.554; in test [6] it was 1.31. Moreover, the composite z-score was 0.574 in test [7]; -0.0542 in test [9]; -0.251 in [10]; 1.45 in test [11]; 2.8 in test [15]; -0.189 in test [17]. For the same compound, the composite z-score in test [18] is 0.855; in test [19], 0.31; in test [20], -0.129. Also, the z-score is 0.674 (inactive) in [8]; 0.455 (inactive) in test [12]; -1.32 (inactive) in [13]; 1.89 (inactive) in test [14]; 2.14 (inactive) in test [16].

With `CCN(CC)c1ccc(N2CC=CC34O[C@@H]5C=CCOC(=O)[C@@H]5[C@H]3C(=O)N(C(CO)C(C)C)[C@@H]4C2=O)cc1` (stereo not given in full), the composite z-score is 0.277 in test [1]; -0.866 in test [2]; -0.134 in test [3]; -0.241 in test [4]; -0.835 in [5]; -0.367 in test [6]. The composite z-score in [7] is -0.805; in test [9], -0.609; in test [10], -0.134; in test [11], -0.755; in test [15], -0.952; in test [17], -0.138. The results for the composite z-score in test [18], in test [19] and in [20] were -0.544, -1.02 and -0.253, respectively. Besides, the z-score is 0.232 (inactive) in [8]; 1.01 (inactive) in test [12]; -0.635 (inactive) in test [13]; 1.07 (inactive) in test [14]; 1.59 (inactive) in [16].

Consider `C=CCC(OC(C)=O)[C@@H]1[C@@H](N(Cc2ccc(-c3cccc(C(F)(F)F)c3)o2)C(=O)c2ccc(-c3ccccc3)cc2)c2cc(OCCCO)ccc2N1C(=O)Cc1ccc(OC)cc1` (stereo not given in full), for which the composite z-score in test [1] was 0.365; in test [2], -0.338; in [3] it was -0.1; in test [4], -0.394; in [5], -0.654; in test [6], -0.61. Further, the composite z-score in [7] is -0.663; in test [9] it was 0.258; in test [10], -0.0324; in [11], -0.305; in test [15], -0.0364; in test [17] it was 0.0236. In addition, the composite z-score was -0.475 in [18], -1.16 in test [19] and -0.191 in test [20]. In addition, the z-score in [8] is -0.981 (inactive); in test [12], -0.933 (inactive); in test [13], -1.88 (inactive); in test [14], -0.82 (inactive); in test [16] it was 1.84 (inactive).

Turning to `O=C(NO)[C@]1(Cc2ccccc2)N=C(c2ccc(OCCCO)cc2)O[C@@H]1c1ccccc1`, the composite z-score in test [1] was 0.464; in test [2], 1.2; in [3], -0.246; in [4] it was -0.134; in test [5], -0.66; in [6] it was 0.545. The composite z-score in [7] was -0.921; in [9], 0.14; in [10], -0.0645; in [11] it was -0.269; in [15] it was -0.231; in test [17] it was 0.0204. In addition, the composite z-score in [18] is -0.0613; in test [19], -1.1; in test [20], -0.174. In addition, the z-score in test [8] is -1.62 (inactive); in [12] it was -4.96 (inactive); in [13] it was -3.08 (inactive); in [14], -1.94 (inactive); in [16], 3.42 (inactive).

Consider `CCOC(=O)C[C@H]1[C@H](OC(=O)c2ccc(-c3ccccc3)cc2)[C@@H](NC(=O)c2ccccc2)c2cc(OCCCO)ccc2N1C(=O)c1ccccc1`, for which the composite z-score in [1] is -0.3; in test [2], 0.707; in test [3], 0.0216; in test [4], 0.281; in test [5], 0.741; in test [6], 0.622. Moreover, the composite z-score in test [7] came to 0.773; in [9], 0.515; in test [10], 0.201; in [11] it was 1.35; in [15] it was 1.69; in [17] it was 0.0921. For the same compound, the results for the composite z-score in test [18], in test [19] and in test [20] were -0.0461, 0.526 and -0.019, respectively. The z-score in test [8] is -0.867 (inactive); in test [12] it was -1.08 (inactive); in test [13] it was -1.94 (inactive); in test [14] it was -0.596 (inactive); in test [16], 2.17 (inactive).

For the compound `O=C(NCc1ccccc1)[C@@H]1c2ccccc2C(=O)N(Cc2ccccc2Cl)[C@H]1c1ccc(CO)cc1`, the composite z-score in [1] amounted to 0.389; in test [2], 0.658; in [3], 0.0139; in [4], 0.124; in [5] it was 1.21; in test [6] it was 0.887. For the same compound, the composite z-score in test [7] is 1.25; in test [9], 0.893; in [10], 0.0623; in test [11], 1.41; in test [15] it was 2.69; in test [17], 0.054. Also, the results for the composite z-score in test [18], in test [19] and in test [20] were 1.17, 1.05 and 0.103, respectively. Besides, the z-score in test [8] was -2.93 (inactive); in test [12], -0.21 (inactive); in test [13], -1.82 (inactive); in test [14] it was -1.49 (inactive); in test [16], 2.1 (inactive).

`C=C(C(=O)CC[C@H](OC(C)=O)c1ccc(CO)o1)C(C)C`: the composite z-score in test [1] was -0.466; in [2] it was 0.615; in test [3], -0.189; in [4], 0.122; in [5], -1.28; in [6], -0.116. Moreover, the composite z-score in test [7] is 0.388; in test [9], -0.393; in [10], 0.0596; in [11], 0.966; in [15] it was 0.468; in test [17], -0.127. For the same compound, the results for the composite z-score in test [18], in test [19] and in test [20] were 0.512, -0.654 and -0.181, respectively. Moreover, the z-score in test [8] was -0.629 (inactive); in [12], 1.01 (inactive); in test [13], -0.344 (inactive); in test [14] it was -0.454 (inactive); in [16] it was 1.44 (inactive).

With `CCCC[C@@H](O)C1=C(C)C[C@H]2C(=O)N(C)C(=O)[C@H]2[C@H]1CO`, the composite z-score was -0.275 in test [1]; -0.305 in test [2]; -0.12 in [3]; 0.469 in [4]; 0.109 in [5]; 0.11 in test [6]. The composite z-score is -0.0165 in test [7]; -0.176 in test [9]; -0.318 in test [10]; 0.54 in [11]; 1.31 in [15]; -0.328 in test [17]. For the same compound, the results for the composite z-score in test [18], in test [19] and in test [20] were 1.09, 0.352 and -0.21, respectively. In addition, the z-score in [8] is -0.645 (inactive); in [12], -0.219 (inactive); in test [13] it was -1.6 (inactive); in test [14], -1.19 (inactive); in test [16] it was 2.68 (inactive).

Values taken from PubChem BioAssay.
